How the values were obtained:
Conditions in all cases: concentration: 1 μM, replicates: in singlicate; n = 1
MYLK4 = test system: MYLK4
MYLK = test system: MYLK
MYO3A = test system: MYO3A
MYO3B = test system: MYO3B
NDR1 = test system: T1, NDR1
T1 construct: gene STK38

NDR2 = test system: NDR2
NEK10 = test system: NEK10
NEK11 = test system: NEK11
NEK1 = test system: NEK1
NEK2 = test system: NEK2
NEK3 = test system: NEK3
NEK4 = test system: NEK4
NEK5 = test system: NEK5
NEK6 = test system: NEK6
NEK7 = test system: NEK7
NEK9 = test system: NEK9
NIK = test system: T2, NIK
T2 construct: gene MAP3K14

NIM1 = test system: T3, NIM1
T3 construct: gene MGC42105

NLK = test system: NLK
OSR1 = test system: T4, OSR1
T4 construct: gene OXSR1
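Further: KINOMEscan kinase panel screen.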

Row | SMILES | %Inh (MYLK4) [%] | %Inh (MYLK) [%] | %Inh (MYO3A) [%] | %Inh (MYO3B) [%] | %Inh (NDR1) [%] | %Inh (NDR2) [%] | %Inh (NEK10) [%] | %Inh (NEK11) [%] | %Inh (NEK1) [%] | %Inh (NEK2) [%] | %Inh (NEK3) [%] | %Inh (NEK4) [%] | %Inh (NEK5) [%] | %Inh (NEK6) [%] | %Inh (NEK7) [%] | %Inh (NEK9) [%] | %Inh (NIK) [%] | %Inh (NIM1) [%] | %Inh (NLK) [%] | %Inh (OSR1) [%]
1 | CCCc1ccc(S(=O)(=O)NC2CCN(c3ccnc(Nc4ccc(OC)cc4)n3)C2)cc1 (centres unmarked) [GSK1379737] | 0 | 30 | 15 | 0 | 0 | 0 | 21 | 27 | 0 | 0 | 1 | 10 | 15 | 39 | 0 | 0 | 43 | 30 | 0 | 100
2 | O=C(Nc1n[nH]c2nc(-c3ccco3)c(Br)cc12)c1ccc(CN2CCCC2)cc1.O=C(O)[C@H](O)[C@@H](O)C(=O)O [SB-742352] | 5 | 83 | 0 | 8 | 0 | 0 | 0 | 0 | 0 | 6 | 0 | 0 | 0 | 0 | 10 | 0 | 0 | 0 | 0 | 0
3 | COc1cc2ncnc(Nc3ccc(OCc4ccccc4Br)c(Cl)c3)c2cc1OC.Cl [GI261590] | 0 | 10 | 38 | 0 | 0 | 0 | 25 | 0 | 0 | 0 | 12 | 0 | 14 | 0 | 0 | 0 | 20 | 22 | 26 | 0
4 | Fc1ccc(-c2ncn(CCCNCc3ccccc3)c2-c2ccncc2)cc1 | 0 | 13 | 7 | 22 | 0 | 19 | 34 | 19 | 0 | 0 | 31 | 7 | 6 | 12 | 0 | 0 | 12 | 15 | 13 | 19
5 | CS(=O)(=O)CCNCc1nc(-c2ccc3ncnc(Nc4ccc(OCc5cccc(F)c5)c(Cl)c4)c3c2)cs1.Cl [GW583340] | 4 | 1 | 34 | 0 | 0 | 15 | 0 | 0 | 0 | 16 | 3 | 0 | 6 | 0 | 0 | 11 | 0 | 6 | 0 | 0
6 | Fc1cccc(COc2ccc(Nc3ncnc4cc[nH]c34)cc2Cl)c1 | 8 | 10 | 4 | 29 | 24 | 8 | 0 | 0 | 0 | 12 | 12 | 3 | 16 | 11 | 9 | 10 | 9 | 48 | 0 | 21
7 | Cl.c1ccc(Cn2ncc3cc(Nc4ncnc5ccccc45)ccc32)cc1 [GW273749] | 37 | 8 | 14 | 0 | 12 | 0 | 0 | 0 | 0 | 5 | 2 | 0 | 18 | 0 | 1 | 15 | 0 | 3 | 0 | 10
8 | CNc1nccc(-c2c(-c3ccc(F)cc3)ncn2C2CCN(C)CC2)n1 [SB-222903] | 0 | 0 | 0 | 19 | 33 | 17 | 0 | 0 | 0 | 0 | 17 | 0 | 0 | 0 | 0 | 0 | 31 | 0 | 83 | 0
9 | Cl.c1ccc(Cn2ccc3cc(Nc4ncnc5ccccc45)ccc32)cc1 [GW275568] | 26 | 21 | 16 | 0 | 32 | 1 | 29 | 0 | 0 | 14 | 12 | 5 | 28 | 0 | 9 | 24 | 0 | 10 | 20 | 1
10 | Clc1ccc(-c2cc(-c3c[nH]nc3-c3ccccn3)ccn2)cc1 [GW681251] | 0 | 0 | 0 | 0 | 0 | 0 | 12 | 0 | 0 | 0 | 3 | 8 | 36 | 0 | 0 | 2 | 30 | 16 | 11 | 2
11 | Nc1nc(-c2ccc3c(N)n[nH]c3c2)cc(N2CCC[C@@H](C(=O)Nc3ccccc3)C2)n1.O=C(O)C(F)(F)F.O=C(O)C(F)(F)F [GSK2288359] | 9 | 27 | 19 | 0 | 1 | 5 | 0 | 0 | 0 | 0 | 2 | 0 | 13 | 0 | 0 | 15 | 0 | 8 | 0 | 3
12 | COc1ccc(-c2oc3ncnc(N)c3c2-c2ccc(OC)cc2)cc1 [SB-589132] | 9 | 18 | 25 | 0 | 15 | 37 | 49 | 45 | 9 | 5 | 17 | 20 | 31 | 0 | 0 | 19 | 33 | 37 | 4 | 0
13 | COc1ccc(Nc2nccc(N3CCC(NC(=O)c4cccc(NC(C)=O)c4)C3)n2)cc1 (centres unmarked) [GSK1379732] | 6 | 29 | 37 | 0 | 15 | 10 | 24 | 48 | 6 | 6 | 11 | 0 | 25 | 0 | 0 | 13 | 28 | 47 | 12 | 7
14 | Oc1ccc2ncnc(Nc3ccc(OCc4ccccc4)cc3)c2c1 [GI262866] | 3 | 0 | 0 | 0 | 0 | 0 | 0 | 0 | 0 | 0 | 0 | 0 | 7 | 0 | 1 | 10 | 8 | 7 | 7 | 0
15 | C[C@H]1CC[C@@H](C(=O)Nc2ccccc2)CN1c1cc(-c2ccc3c(N)n[nH]c3c2)nc(N)n1 [GSK2283293] | 0 | 40 | 7 | 0 | 13 | 0 | 0 | 0 | 0 | 0 | 1 | 1 | 0 | 0 | 0 | 7 | 0 | 12 | 0 | 11
16 | Cc1ccc(NC(=O)c2cccc(C#N)c2)cc1-c1ccc(C(=O)Nc2ccncc2)cc1 [GSK1398463] | 7 | 14 | 0 | 0 | 0 | 0 | 1 | 0 | 27 | 28 | 25 | 18 | 11 | 0 | 0 | 4 | 0 | 8 | 1 | 31

Row | SMILES | %Inh (MYLK4) [%] | %Inh (MYLK) [%] | %Inh (MYO3A) [%] | %Inh (MYO3B) [%] | %Inh (NDR1) [%] | %Inh (NDR2) [%] | %Inh (NEK10) [%] | %Inh (NEK11) [%] | %Inh (NEK1) [%] | %Inh (NEK2) [%] | %Inh (NEK3) [%] | %Inh (NEK4) [%] | %Inh (NEK5) [%] | %Inh (NEK6) [%] | %Inh (NEK7) [%] | %Inh (NEK9) [%] | %Inh (NIK) [%] | %Inh (NIM1) [%] | %Inh (NLK) [%] | %Inh (OSR1) [%]
17 | CC(C)N1CCC(n2cnc(-c3ccc(F)cc3)c2-c2ccnc(N)n2)CC1 [SB-223132] | 9 | 19 | 0 | 0 | 7 | 0 | 9 | 0 | 11 | 0 | 33 | 0 | 3 | 8 | 0 | 0 | 0 | 0 | 49 | 0
18 | CSc1nn2c(=O)cc(N3CCOCC3)nc2n1Cc1cccc(Cl)c1Cl [GSK2347225] | 4 | 12 | 0 | 0 | 23 | 0 | 29 | 0 | 0 | 0 | 1 | 0 | 18 | 17 | 37 | 47 | 0 | 21 | 21 | 6
19 | N#Cc1ccc(Oc2ccc(Nc3ncnc4cc[nH]c34)cc2Cl)cc1 | 13 | 30 | 18 | 38 | 33 | 0 | 3 | 0 | 0 | 10 | 26 | 0 | 0 | 0 | 13 | 2 | 0 | 30 | 17 | 4
20 | CCn1c(-c2ccncc2)nc2cnccc21 [SB-735216] | 0 | 24 | 19 | 0 | 28 | 0 | 0 | 51 | 0 | 8 | 14 | 8 | 0 | 6 | 6 | 0 | 15 | 25 | 4 | 15
21 | Cl.O=S(=O)(c1cccc(F)c1)c1ccc(Nc2ncnc3cc(Br)sc23)cc1Cl [GSK306886] | 9 | 3 | 22 | 0 | 8 | 1 | 0 | 1 | 32 | 5 | 0 | 0 | 59 | 0 | 0 | 23 | 4 | 0 | 44 | 0
22 | Nc1nc(-c2ccccn2)c(-c2ccnc3ccccc23)s1 [GW548057] | 16 | 10 | 51 | 0 | 31 | 52 | 11 | 36 | 2 | 0 | 8 | 0 | 20 | 0 | 0 | 0 | 22 | 38 | 30 | 8
23 | CNc1nccc(-c2c(-c3ccc(F)cc3)ncn2CCCN2CCOCC2)n1 [SB-222516] | 0 | 0 | 0 | 0 | 0 | 28 | 0 | 0 | 0 | 0 | 17 | 2 | 100 | 0 | 0 | 0 | 47 | 14 | 0 | 27
24 | Cn1cc(-c2ccc3c(c2)CCN3C(=O)Cc2cccc(C(F)(F)F)c2)c2c(N)ncnc21 [GSK2606414] | 0 | 1 | 0 | 7 | 0 | 0 | 18 | 14 | 0 | 15 | 0 | 7 | 0 | 0 | 11 | 8 | 0 | 5 | 0 | 12
25 | Cc1cc(N2CCC(NS(=O)(=O)c3ccc(F)cc3)CC2)nc(Nc2cccc(C#N)c2)n1.O=C(O)C(F)(F)F [GSK1653537] | 0 | 0 | 0 | 0 | 0 | 0 | 1 | 0 | 55 | 0 | 0 | 0 | 0 | 0 | 0 | 0 | 0 | 18 | 35 | 6
26 | O=C(NCCCN1CCCC1=O)c1cnc(NCc2cc(Cl)ccc2Cl)nc1NC1CCNCC1 | 3 | 11 | 0 | 0 | 0 | 0 | 0 | 0 | 0 | 7 | 37 | 0 | 0 | 0 | 0 | 0 | 0 | 0 | 2 | 0
27 | O=c1cc(N2CCOCC2)nc2n(Cc3cccc(Cl)c3)ccn12 [GSK2296823] | 0 | 61 | 0 | 0 | 8 | 0 | 0 | 0 | 0 | 10 | 3 | 16 | 2 | 0 | 2 | 3 | 13 | 0 | 0 | 7
28 | Nc1nc(-c2ccc3c(N)n[nH]c3c2)cc(N2CCCCC2)n1 [GSK2228768] | 0 | 1 | 0 | 0 | 0 | 0 | 0 | 0 | 0 | 3 | 0 | 3 | 4 | 0 | 0 | 0 | 0 | 0 | 0 | 7
29 | CC(=O)Nc1n[nH]c2ncc(-c3ccccc3)cc12 [SB-548492] | 28 | 23 | 25 | 0 | 8 | 17 | 0 | 18 | 0 | 9 | 20 | 25 | 5 | 8 | 19 | 7 | 3 | 100 | 24 | 9
30 | Clc1cccc(-c2nc(Nc3ccncc3)c3ccccc3n2)c1 [GW873004] | 0 | 0 | 15 | 17 | 15 | 0 | 0 | 0 | 0 | 0 | 36 | 0 | 23 | 14 | 0 | 3 | 0 | 0 | 30 | 0
31 | CCC(CC)(CC)n1cnc2c(N)ncnc21 [SKF-97620] | 0 | 0 | 0 | 35 | 42 | 16 | 65 | 0 | 0 | 0 | 23 | 0 | 0 | 0 | 0 | 0 | 0 | 28 | 17 | 19

Reference: article PMC5540273 (PLoS ONE, 2017)
